Laboratory results published in PubChem BioAssay AID1159607 (Small Molecule Screening Facility, UW Madison, 2016).
The whole screen tested about 70,000 compounds, of which about 400 (0.57%) were called active. No stated cut-off is given here; in the data, active means FP signal below about 40; inactive means the rest. The full list was thinned out, with actives kept by preference.

These compounds were tested on RMI core complex (RMI1/RMI2) binding to FANCM MM2 peptide, human (assay: disruptors of RMI1/RMI2 association with MM2 peptide – biochemical, fluorescence polarization, human, primary screen (AID 1159607)). Details: RMI core complex with F-MM2 peptide, at 33 µM, stronger effect = lower value.
For `CCc1nnc(C2CCN(S(C)(=O)=O)CC2)s1`, the FP signal (polarization) was 60 (inactive). With `CC[N+](C)(CC)CCC[n+]1c(-c2ccccc2)c2cc(N)ccc2c2ccc(N)cc21` the FP signal (polarization) was -45 (active). `O=C(Nc1cc2ccccc2cc1NC(=O)c1ccc(N2C(=O)CCC2=O)cc1)c1ccc(N2C(=O)CCC2=O)cc1` was tested, and the FP signal (polarization) was 57 (inactive). With `CN(C)C(C#N)c1cccc(Cl)c1Cl` (stereo not drawn) the FP signal (polarization) was 69 (inactive). For `COC(=O)c1c(N2C(=O)C3ON(c4ccc(Cl)cc4)C(c4ccco4)C3C2=O)sc(C)c1C` (stereo not drawn), the FP signal (polarization) was 25 (active). `CCOC(=O)N1CCc2c(sc(NC(=O)c3ccccc3I)c2C#N)C1` was tested, and the FP signal (polarization) was 63 (inactive). With `CCn1cc(NC(=O)N2CCc3ccccc32)c2ccccc21` the FP signal (polarization) was 53 (inactive). With `Cc1ccc(C(C)C)c(OCCCn2c3ccccc3c3nc4ccccc4nc32)c1` the FP signal (polarization) was 27 (active). In the case of `O=C(NCCc1ccccc1)NCC(c1ccsc1)N1CCOCC1` (stereo not drawn), the FP signal (polarization) is reported as 64 (inactive). In the case of `C=CCn1c(SCC(=O)Nc2nsc(-c3ccccc3)n2)nc2scc(-c3ccco3)c2c1=O`, the FP signal (polarization) is reported as 98 (inactive). For `COc1ccc(-c2nnc(NC(=O)CSc3ccc(Cl)cc3)s2)cc1`, the FP signal (polarization) was 67 (inactive). With `O=C(NCc1cccs1)C(=O)N1CCN(c2cccc(Cl)c2)CC1` the FP signal (polarization) was 53 (inactive). In the case of `Cc1ccc(C(=O)CSc2nnc3ccc4ccccc4n23)cc1C`, the FP signal (polarization) is reported as 75 (inactive). In the case of `COC1C=CC23c4cc5c(cc4CN(CC2O)[C@@H]3C1)OCO5` (stereo partly drawn), the FP signal (polarization) is reported as 63 (inactive). `CC1=NN(CCN2CCCCC2)c2nc3c(c(=O)n(CCN4CCCCC4)c(=O)n3C)n2C1C` (stereo not drawn) was tested, and the FP signal (polarization) was 65 (inactive). In the case of `Cn1nc(-c2cccc(NC(=O)c3ccccc3C(F)(F)F)c2)ccc1=O`, the FP signal (polarization) is reported as 56 (inactive). In the case of `CC1=NN(c2ccccc2)C(=O)C1=Cc1c(C)[nH]n(-c2ccccc2)c1=O`, the FP signal (polarization) is reported as 53 (inactive). For `O=C(c1cccc(C(F)(F)F)c1)N1CCC(c2nnc(C3CC3)s2)CC1`, the FP signal (polarization) was 61 (inactive). With `COc1ccccc1CCNC(=O)CSc1nnc2ccc(-c3cccnc3)nn12` the FP signal (polarization) was 55 (inactive). `COc1ccc(Cl)cc1C(=O)Nc1nnc(-c2cccc([N+](=O)[O-])c2)s1` was tested, and the FP signal (polarization) was 74 (inactive). With `NNC(=O)c1cccnc1N` the FP signal (polarization) was 51 (inactive). `O=C(Cc1csc(Nc2ccccc2)n1)NCc1ccccc1Cl` was tested, and the FP signal (polarization) was 63 (inactive). With `NC(=O)c1cnn(-c2ccccc2)c1N` the FP signal (polarization) was 55 (inactive). `O=C(CSc1nc2ccc(Br)cc2c2nc3ccccc3n12)NCC1CCCO1` (stereo not drawn) was tested, and the FP signal (polarization) was 57 (inactive). `COc1ccc(S(=O)(=O)Nc2ccccc2C(=O)O)cc1C` was tested, and the FP signal (polarization) was 62 (inactive). For `SCCc1nc2ccccc2[nH]1`, the FP signal (polarization) was 63 (inactive). For `COc1cc(-c2noc(-c3cc(-c4ccccc4)n[nH]3)n2)cc(OC)c1OC`, the FP signal (polarization) was 95 (inactive). For `COc1ccc(-c2nnc(NC(=O)/C=C/c3ccccc3Cl)o2)c(OC)c1`, the FP signal (polarization) was 35 (active).
